# Measured values as given in PubChem BioAssay (NCATS).
# Inconclusive results are not listed. Active and inactive are the calls of the source. Calls come from the whole dose curve; as a rule, active = well fitted inhibition curve with a large enough effect; inconclusive = small, poorly fitted or top-dose-only effect, or effect the other way; inactive = flat fitted curve, though single readings scatter.
# Target: ATP-dependent 6-phosphofructokinase (Trypanosoma brucei brucei) (UniProt O15648)
# Assay: qHTS Assay to Find Inhibitors of T. brucei phosphofructokinase: hit validation (AID 492961);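 note: luminescence reports ADP formed as PFK phosphorylates fructose-6-phosphate with ATP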
# Details: T. brucei PFK, ADP-Glo luminescence; series mostly up to 51.4 µM
# Procedure, shortened: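 Compounds titrated; %activity normalized to 0x and 1x enzyme controls, curve-fitted. Readout: ADP-Glo luminescence after 45 min room-temperature reaction of 1.25 nM PFK, 0.1 mM ATP, 0.5 mM F6P, pH 8.0.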
# ATP-dependent 6-phosphofructokinase (Trypanosoma brucei brucei), sequence (O15648 whole entry, looked up): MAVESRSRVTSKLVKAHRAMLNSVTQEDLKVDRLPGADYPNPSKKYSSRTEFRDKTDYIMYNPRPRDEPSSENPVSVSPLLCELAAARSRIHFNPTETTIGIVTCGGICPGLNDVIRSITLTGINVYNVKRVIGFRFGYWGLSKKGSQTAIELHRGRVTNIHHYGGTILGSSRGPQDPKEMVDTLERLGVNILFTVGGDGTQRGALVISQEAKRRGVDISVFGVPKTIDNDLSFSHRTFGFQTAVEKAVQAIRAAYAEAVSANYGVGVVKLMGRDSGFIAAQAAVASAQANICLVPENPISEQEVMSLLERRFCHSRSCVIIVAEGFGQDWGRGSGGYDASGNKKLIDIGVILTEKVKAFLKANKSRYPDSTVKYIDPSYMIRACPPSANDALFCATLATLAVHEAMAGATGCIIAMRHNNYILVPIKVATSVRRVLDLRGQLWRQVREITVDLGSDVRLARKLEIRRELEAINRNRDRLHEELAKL
row,Compound,outcome
1,Cc1ncc(CSSCc2cnc(C)c(O)c2CO)c(CO)c1O,inactive
2,Cc1cccn2c(=O)c(-c3nnn[nH]3)cnc12,inactive
3,NCCC(O)(P(=O)(O)O)P(=O)(O)O,inactive
4,COc1cc(OC)cc(OC)c1,inactive
5,CCCCCCCCCCCCCCCC[N+](C)(C)CCN(Cc1ccc(OC)cc1)c1ncccn1,inactive
6,CN1CCN(C(c2ccccc2)c2ccccc2)CC1,inactive
7,Cc1ccc(C(=O)C(C)CN2CCCCC2)cc1 (stereo unspecified),inactive
8,O=S1(=O)c2cccc3cccc(c23)N1CCCN1CCN(c2ccc(F)cc2)CC1,inactive
9,CN1CCN(CCCN2c3ccccc3Sc3ccc(S(=O)(=O)N(C)C)cc32)CC1,inactive
10,COc1cc2c(cc1OC)C(=O)C(CC1CCN(Cc3ccccc3)CC1)C2 (stereo unspecified),inactive
11,Cc1c(C(C)C)c(=O)n(-c2ccccc2)n1C,inactive
12,CN(C)C(=S)SC(=S)N(C)C,inactive
13,CO/N=C1\CN(c2nc3c(cc2F)c(=O)c(C(=O)O)cn3C2CC2)CC1CN (stereo unspecified),inactive
14,COc1cc2c(cc1OC)C(C(C(=O)N(CCc1ccc(OC)c(OC)c1OC)CCc1ccc(OC)c(OC)c1OC)c1ccccc1)=NCC2 (stereo unspecified),inactive
15,CCN1CCC[C@H]1CNC(=O)c1c(OC)ccc(Br)c1OC,inactive
16,CN(C(=O)CN(CCO)CC(=O)N(C)C(C)(C)Cc1ccccc1)C(C)(C)Cc1ccccc1,inactive
